# “And” between values parts separate entries of the source, which are not always exact repeats. Equal entries are not always repeated. The panel holds about 83,000 compounds, 20% with a hit somewhere; the sample as a whole holds those more often.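 Negative percent growth values reflect cell death: -40 means 40% of the cells present at the start died, and -100 means all died.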 Unmarked numbers belong to inactive results. The source made the active and inactive calls. How the source made its calls: active means growth percent below 10; inactive means the rest.
# System: A549/ATCC NSCLC
# Assay: NCI-60 one-dose screen, 48 h (100 = growth as untreated, 0 = no growth, -100 = all killed)
# Details: 10 µM unless noted
row,SMILES,growth
1,COc1ccc(C/C(C)=C(/c2ccc(OCCN3CCCC3)cc2)c2ccc(OC(=O)NCc3ccccc3)cc2)cc1,72.3%
2,CCN(CC)CCOc1ccc(/C(=C(\Cl)c2ccccc2)c2ccccc2)cc1,84.8%
3,Cc1ccc(/C=C2\COc3ccc(O)c(O)c3C2=O)cc1,27.4%
4,COc1ccc2c(c1)oc1c(C)c3c(c(C)c12)C(=O)N(Nc1ccccc1)C3=O,112%
5,CCC(=C(c1ccc(OCCCN(C)C)cc1)c1ccc(OCCCN(C)C)cc1)c1ccc(Cl)cc1,-69.9% (active)
6,CCOC(=O)c1c(-c2ccc(C)cc2)c(C#N)c(=O)n(-c2cccc(C(F)(F)F)c2)c1N,101%
7,S=c1nc(CS)[nH]c2ccccc12,96.6%
8,O=C(N/N=C/c1ccc(O)cc1O)c1cccc(Nc2ccnc(C(F)(F)F)c2)c1,55.9%
9,CCN(CC)CCCN1C(=O)c2c(c(C)c3c(oc4cc(OC)ccc43)c2C)C1=O,92.5%
10,Cc1ccc(NC(=O)c2ccc(CN3CCN(C)CC3)cc2)cc1Nc1nccc(-c2cccnc2)n1,96.2% and 62.2%
11,COc1cc(/C=C2/C=C(c3ccc(C(C)(C)C)cc3)N(CCc3ccc(S(N)(=O)=O)cc3)C2=O)cc(OC)c1OC,38.2%
12,O=c1c(/C=C/c2ccco2)nnc2sc(Nc3ccc(Cl)cc3)nn12,101%
13,Nc1[nH]nc(Nc2ccccc2)c1-c1nc2ccccc2s1,20%
14,CCCCCCCCn1ccc2cc(NC(=O)CN3CCN(c4nc(C)cc(N5CCCCC5)n4)CC3)ccc21,83.4%

# From PubChem BioAssay (NCI)
